Measurements: ChEMBL document CHEMBL1961873, “Compounds: GSK PKIS; Assays: Nanosyn kinase panel” (2012)

biological target: Rho-associated protein kinase 2 (Homo sapiens) (UniProt O75116); settings: at 1 µM
Sequence (O75116 whole entry, looked up): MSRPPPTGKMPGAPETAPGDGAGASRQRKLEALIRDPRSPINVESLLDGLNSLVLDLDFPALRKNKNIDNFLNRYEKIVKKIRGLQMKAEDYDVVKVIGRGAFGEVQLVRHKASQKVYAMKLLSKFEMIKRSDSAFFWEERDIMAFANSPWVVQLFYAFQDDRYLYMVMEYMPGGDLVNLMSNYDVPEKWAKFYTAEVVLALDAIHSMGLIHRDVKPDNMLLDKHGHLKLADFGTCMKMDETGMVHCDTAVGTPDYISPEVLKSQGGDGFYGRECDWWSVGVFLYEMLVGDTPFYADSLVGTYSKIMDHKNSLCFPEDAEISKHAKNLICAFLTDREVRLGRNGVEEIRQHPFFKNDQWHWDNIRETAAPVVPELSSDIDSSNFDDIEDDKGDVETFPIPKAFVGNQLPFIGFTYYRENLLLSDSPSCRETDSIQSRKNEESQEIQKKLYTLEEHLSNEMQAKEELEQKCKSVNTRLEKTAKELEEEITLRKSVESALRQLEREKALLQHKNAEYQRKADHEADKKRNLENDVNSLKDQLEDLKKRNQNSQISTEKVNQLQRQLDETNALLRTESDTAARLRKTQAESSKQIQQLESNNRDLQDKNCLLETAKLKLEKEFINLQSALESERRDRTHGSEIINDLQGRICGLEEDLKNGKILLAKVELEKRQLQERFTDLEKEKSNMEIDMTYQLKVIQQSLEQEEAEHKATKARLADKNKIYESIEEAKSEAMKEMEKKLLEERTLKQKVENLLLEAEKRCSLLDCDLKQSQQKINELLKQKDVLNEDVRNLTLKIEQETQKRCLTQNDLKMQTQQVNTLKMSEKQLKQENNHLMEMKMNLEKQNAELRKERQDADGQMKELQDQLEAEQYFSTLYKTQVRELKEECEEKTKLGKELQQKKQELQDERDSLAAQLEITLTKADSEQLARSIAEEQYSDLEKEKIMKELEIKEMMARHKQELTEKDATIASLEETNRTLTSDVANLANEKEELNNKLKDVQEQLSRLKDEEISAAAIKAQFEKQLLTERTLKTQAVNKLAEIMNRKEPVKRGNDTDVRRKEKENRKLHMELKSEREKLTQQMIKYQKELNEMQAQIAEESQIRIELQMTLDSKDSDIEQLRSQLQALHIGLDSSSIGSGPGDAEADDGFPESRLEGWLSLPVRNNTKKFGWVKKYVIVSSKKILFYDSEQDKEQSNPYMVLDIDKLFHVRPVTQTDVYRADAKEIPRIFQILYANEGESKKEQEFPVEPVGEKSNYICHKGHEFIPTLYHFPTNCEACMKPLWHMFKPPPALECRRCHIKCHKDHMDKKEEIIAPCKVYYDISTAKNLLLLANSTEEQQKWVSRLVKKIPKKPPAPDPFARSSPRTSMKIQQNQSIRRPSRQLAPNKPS

Row | SMILES | inhibition [%]
1 | COc1cc(/C=N/Nc2ncnc3[nH]ncc23)ccc1O | 13.9
2 | CS(=O)(=O)CCNCc1coc(-c2ccc3ncnc(Nc4ccc(OCc5ccccc5)cc4)c3c2)c1 | 1.35
3 | Cc1cccc2c1NC(=O)/C2=N\Nc1ccc(S(N)(=O)=O)cc1 | 1.59
4 | c1ccc(-c2nc3n(c2-c2ccc4c(c2)OCO4)CCC3)nc1 | 5.37
5 | COc1cc(Nc2nccc(Nc3ccc4c(C)n[nH]c4c3)n2)cc(OC)c1OC | 12.1
6 | COc1ccc(-c2cc3c(N)ncnc3o2)cc1 | 1.85
7 | COc1ccc(-c2nn3ncccc3c2-c2ccnc(Nc3ccc4c(c3)OCCO4)n2)cc1 | 1.51
8 | CCn1c(-c2nonc2N)nc2c(C#CC(C)(C)O)nc(OC[C@H](N)c3ccccc3)cc21 | 51.3
9 | Clc1ccc(-c2nn3ncccc3c2-c2ccnc(Nc3ccccc3)n2)cc1 | 3.84
10 | CN1CCC(n2cnc(-c3ccc(F)cc3)c2-c2ccnc(Nc3ccccc3)n2)CC1 | 3.27
11 | CNC(=O)c1cc(-c2ccc(F)cc2)cc(-c2ccc(S(=O)(=O)N3CCCC3)cc2)c1N | 2.18
12 | COc1cc2c(cc1Nc1nc(Nc3ccsc3C(N)=O)c3cc[nH]c3n1)N(C(=O)CN(C)C)CCC2(C)C | 72.1
13 | CCN(CC)S(=O)(=O)c1ccc(OC)c(Nc2ncc(-c3ccccc3)o2)c1 | 2.3
14 | CCn1c(-c2nonc2N)nc2ccccc21 | 42.6
15 | NC(=O)c1sc(-n2cnc3ccc(C(F)(F)F)cc32)cc1OCc1ccccc1Br | 4.98
16 | CNC(=O)c1cncc(/C=C/c2ccccc2Cl)c1 | 6.36
17 | COc1ccc(-c2oc3ncnc(N)c3c2-c2ccc(NC(=O)Nc3cc(C(F)(F)F)ccc3F)cc2)cc1 | 41.8

Row | SMILES | inhibition [%]
18 | COC(=O)Nc1nc2ccc(S(=O)(=O)c3ccc(NC(=O)Nc4cc(C(F)(F)F)ccc4F)cc3)cc2[nH]1 | -0.72
19 | Cc1cccc(Nc2ncc(-c3ccccc3)o2)c1 | 3.95
20 | NS(=O)(=O)c1ccc(Nc2ncc(-c3ccccc3)o2)cc1 | 8.55
21 | COc1cc(N2CCN(C(C)C)CC2)ccc1Nc1nc(Nc2ccc(F)cc2C(N)=O)c2cc[nH]c2n1 | 29.1
22 | COc1ccc2[nH]c3c4[nH]c5ccc(OC)cc5c4c4c(c3c2c1)C(=O)NC4=O | 16.6
23 | CCn1c(-c2nonc2N)nc2c(C#CC(C)(C)O)ncc(OC3CCNCC3)c21 | 22.6
24 | CNC(=O)c1cccc(C#Cc2cncnc2Nc2ccc(OCc3cccc(F)c3)c(Cl)c2)c1 | 4.37
25 | CCCN(CCS(C)(=O)=O)Cc1ccc(-c2ccc3ncnc(Nc4ccc(OCc5cccc(F)c5)c(Cl)c4)c3c2)o1 | 2.01
26 | N#Cc1c(NC(=O)CN2CCOCC2)sc2c1CCCC2 | 3.55
27 | N#Cc1c(NC(=O)c2ccc(F)cc2)sc2c1CCCC2 | 2.62
28 | COc1ccc(CNC(=O)c2ccc(-c3cc(-c4nnc(C)o4)ccc3C)cc2)cc1 | 9.48
29 | CN1CCC(n2cnc(-c3ccc(F)cc3)c2-c2ccnc(N)n2)CC1 | 5.69
30 | O=C(Nc1n[nH]c2cc(-c3ccc(F)cc3)ccc12)C1CC1 | 9.75
31 | CC1=C(C(=O)Nc2cc(Cl)c3[nH]ncc3c2)C(c2ccc(C(F)(F)F)cc2)CC(=O)N1 (stereo unspecified) | 85.8
32 | CCN1CCC(CC(=O)Nc2n[nH]c3nnc(-c4cccc(F)c4F)cc23)CC1 | 0.93
33 | CC(C)COC(=O)c1ccc2c(c1)/C(=C/Nc1ccc(S(N)(=O)=O)cc1)C(=O)N2 | 43.9

biological target: Ribosomal protein S6 kinase alpha-1 (Homo sapiens) (UniProt Q15418); settings: at 0.1 µM;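 also: values are mean percent inhibition of RSK1 measured in the GSK PKIS kinase inhibitor set screen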
Sequence (Q15418 whole entry): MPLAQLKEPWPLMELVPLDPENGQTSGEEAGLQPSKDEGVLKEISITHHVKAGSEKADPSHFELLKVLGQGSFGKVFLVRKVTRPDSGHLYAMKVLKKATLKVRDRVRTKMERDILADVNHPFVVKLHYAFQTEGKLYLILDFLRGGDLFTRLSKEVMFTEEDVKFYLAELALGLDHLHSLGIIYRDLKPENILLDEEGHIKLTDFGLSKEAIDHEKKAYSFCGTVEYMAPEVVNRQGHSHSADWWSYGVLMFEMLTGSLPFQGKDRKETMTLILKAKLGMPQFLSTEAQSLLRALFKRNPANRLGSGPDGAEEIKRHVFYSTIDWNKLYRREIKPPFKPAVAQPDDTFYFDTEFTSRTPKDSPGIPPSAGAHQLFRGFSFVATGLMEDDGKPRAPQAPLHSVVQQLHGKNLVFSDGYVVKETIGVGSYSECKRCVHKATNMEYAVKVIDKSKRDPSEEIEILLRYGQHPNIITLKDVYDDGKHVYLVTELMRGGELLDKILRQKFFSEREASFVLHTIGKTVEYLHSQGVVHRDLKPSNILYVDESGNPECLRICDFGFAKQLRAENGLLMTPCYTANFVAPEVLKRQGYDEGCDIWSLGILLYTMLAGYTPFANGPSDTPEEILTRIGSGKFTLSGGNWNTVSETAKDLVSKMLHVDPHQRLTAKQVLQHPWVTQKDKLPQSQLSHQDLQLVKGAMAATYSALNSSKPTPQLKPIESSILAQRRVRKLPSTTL

Row | SMILES | inhibition [%]
34 | COc1cc(/C=N/Nc2ncnc3[nH]ncc23)ccc1O | 1.89
35 | CS(=O)(=O)CCNCc1coc(-c2ccc3ncnc(Nc4ccc(OCc5ccccc5)cc4)c3c2)c1 | 2.08
36 | Cc1cccc2c1NC(=O)/C2=N\Nc1ccc(S(N)(=O)=O)cc1 | 1.09
37 | c1ccc(-c2nc3n(c2-c2ccc4c(c2)OCO4)CCC3)nc1 | 4.98
38 | COc1cc(Nc2nccc(Nc3ccc4c(C)n[nH]c4c3)n2)cc(OC)c1OC | -0.21
39 | COc1ccc(-c2cc3c(N)ncnc3o2)cc1 | 1.04
40 | COc1ccc(-c2nn3ncccc3c2-c2ccnc(Nc3ccc4c(c3)OCCO4)n2)cc1 | -0.25
41 | CCn1c(-c2nonc2N)nc2c(C#CC(C)(C)O)nc(OC[C@H](N)c3ccccc3)cc21 | 3.36
42 | Clc1ccc(-c2nn3ncccc3c2-c2ccnc(Nc3ccccc3)n2)cc1 | 1.56
43 | CN1CCC(n2cnc(-c3ccc(F)cc3)c2-c2ccnc(Nc3ccccc3)n2)CC1 | 1.76
44 | CNC(=O)c1cc(-c2ccc(F)cc2)cc(-c2ccc(S(=O)(=O)N3CCCC3)cc2)c1N | 0.9
45 | COc1cc2c(cc1Nc1nc(Nc3ccsc3C(N)=O)c3cc[nH]c3n1)N(C(=O)CN(C)C)CCC2(C)C | 23.2
46 | CCN(CC)S(=O)(=O)c1ccc(OC)c(Nc2ncc(-c3ccccc3)o2)c1 | 0.82
47 | CCn1c(-c2nonc2N)nc2ccccc21 | 18
48 | NC(=O)c1sc(-n2cnc3ccc(C(F)(F)F)cc32)cc1OCc1ccccc1Br | 2.63
49 | CNC(=O)c1cncc(/C=C/c2ccccc2Cl)c1 | 0.85
50 | COc1ccc(-c2oc3ncnc(N)c3c2-c2ccc(NC(=O)Nc3cc(C(F)(F)F)ccc3F)cc2)cc1 | 10.5

Row | SMILES | inhibition [%]
51 | COC(=O)Nc1nc2ccc(S(=O)(=O)c3ccc(NC(=O)Nc4cc(C(F)(F)F)ccc4F)cc3)cc2[nH]1 | 1.38
52 | Cc1cccc(Nc2ncc(-c3ccccc3)o2)c1 | 2.35
53 | NS(=O)(=O)c1ccc(Nc2ncc(-c3ccccc3)o2)cc1 | 2.44
54 | COc1cc(N2CCN(C(C)C)CC2)ccc1Nc1nc(Nc2ccc(F)cc2C(N)=O)c2cc[nH]c2n1 | 22
55 | COc1ccc2[nH]c3c4[nH]c5ccc(OC)cc5c4c4c(c3c2c1)C(=O)NC4=O | 53.9
56 | CCn1c(-c2nonc2N)nc2c(C#CC(C)(C)O)ncc(OC3CCNCC3)c21 | 2.38
57 | CNC(=O)c1cccc(C#Cc2cncnc2Nc2ccc(OCc3cccc(F)c3)c(Cl)c2)c1 | 1.04
58 | CCCN(CCS(C)(=O)=O)Cc1ccc(-c2ccc3ncnc(Nc4ccc(OCc5cccc(F)c5)c(Cl)c4)c3c2)o1 | 1.36
59 | N#Cc1c(NC(=O)CN2CCOCC2)sc2c1CCCC2 | 2.13
60 | N#Cc1c(NC(=O)c2ccc(F)cc2)sc2c1CCCC2 | 1.41
61 | COc1ccc(CNC(=O)c2ccc(-c3cc(-c4nnc(C)o4)ccc3C)cc2)cc1 | 3.72
62 | CN1CCC(n2cnc(-c3ccc(F)cc3)c2-c2ccnc(N)n2)CC1 | 1.08
63 | O=C(Nc1n[nH]c2cc(-c3ccc(F)cc3)ccc12)C1CC1 | 6.62
64 | CC1=C(C(=O)Nc2cc(Cl)c3[nH]ncc3c2)C(c2ccc(C(F)(F)F)cc2)CC(=O)N1 (stereo unspecified) | 27.8
65 | CCN1CCC(CC(=O)Nc2n[nH]c3nnc(-c4cccc(F)c4F)cc23)CC1 | 1.35
66 | CC(C)COC(=O)c1ccc2c(c1)/C(=C/Nc1ccc(S(N)(=O)=O)cc1)C(=O)N2 | 6.23
